Results published in PubChem BioAssay (NCATS).
A number with no mark means an inactive call. Records with an inconclusive call do not appear. Calls of active or inactive are those of the source. Unless noted, calls follow the shape of the dose curve; as a rule, active = well fitted curve in the direction sought with a large enough effect; inconclusive = small, poorly fitted or top-dose-only effect, or another doubt; inactive = no such curve, though single readings can be large; an effect the other way counts as inactive or inconclusive.

Columns and labels:
[1] = AP1 Signaling Pathway (AID 357; active = well fitted curve in either direction with a large enough effect, not every such curve was filed as active; also: % is scaled to controls: 0 for no effect and ±100 for the full control effect); conditions: ME-180 AP-1-bla reporter, EGF-induced, beta-lactamase ratio, 5 h; at 7.69 µM (top of the series) unless noted
In short: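 ME-180 cells with beta-lactamase reporter under AP-1 response element, stimulated with EC50 EGF; compounds tested in titration series, 5 h at 37 °C. CCF4 substrate added 2.5 h at room temperature; 460/530 nm emission ratio gave %activity and AC50.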

[2] = NFAT Signaling Pathway (AID 444; active = well fitted curve in either direction with a large enough effect, not every such curve was filed as active;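 also: carbachol stimulus at about its EC50 of 1 µM final; % is scaled to controls: 0 for no effect and ±100 for the full control effect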); conditions: Jurkat NFAT-bla M1, carbachol, beta-lactamase ratio, 5 h; at 7.69 µM (top of the series) unless noted
In short: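 Read-out: CCF4 FRET ratio (460 nm/530 nm) after 1 h RT dye loading, used for %activity and AC50 from titration series. Cells: Jurkat NFAT-β-lactamase/M1 line, treated with compound plus 1 uM carbachol for 5 h, 37 °C.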

[3] = Stat Signaling Pathway (AID 446; active = well fitted curve in either direction with a large enough effect, not every such curve was filed as active;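 also: ME-180 cervical cancer cells given 40 pM IL-6 alongside compound; SIE-controlled beta-lactamase reporter measured as 460/530 nm FRET emission ratio; % is scaled to controls: 0 for no effect and ±100 for the full control effect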); conditions: ME-180 SIE beta-lactamase reporter, IL-6 stimulated, 5 h; at 7.69 µM (top of the series) unless noted
In short: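 FRET read-out (405 nm excitation, 460/530 nm emission) of a beta-lactamase reporter under a STAT-inducible element in ME-180 cervical carcinoma cells. Cells with compound receive 40 pM IL-6 for 5 h. Values are normalised to AC90 stimulation and AC90 JAK-inhibitor controls.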

[4] = target: Glucocorticoid receptor (Homo sapiens) (UniProt P04150); assay: GR-GFP Redistribution (AID 450;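 active = compounds whose dose series gives a full or clear partial fitted curve of increased nuclear translocation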; also: potency is read from the fitted curve at half-maximal effect); conditions: U2OS GR-GFP nuclear translocation, laser cytometry, 2 h
Sequence of Glucocorticoid receptor (Homo sapiens) (P04150 whole entry, looked up, the tested form may be a part): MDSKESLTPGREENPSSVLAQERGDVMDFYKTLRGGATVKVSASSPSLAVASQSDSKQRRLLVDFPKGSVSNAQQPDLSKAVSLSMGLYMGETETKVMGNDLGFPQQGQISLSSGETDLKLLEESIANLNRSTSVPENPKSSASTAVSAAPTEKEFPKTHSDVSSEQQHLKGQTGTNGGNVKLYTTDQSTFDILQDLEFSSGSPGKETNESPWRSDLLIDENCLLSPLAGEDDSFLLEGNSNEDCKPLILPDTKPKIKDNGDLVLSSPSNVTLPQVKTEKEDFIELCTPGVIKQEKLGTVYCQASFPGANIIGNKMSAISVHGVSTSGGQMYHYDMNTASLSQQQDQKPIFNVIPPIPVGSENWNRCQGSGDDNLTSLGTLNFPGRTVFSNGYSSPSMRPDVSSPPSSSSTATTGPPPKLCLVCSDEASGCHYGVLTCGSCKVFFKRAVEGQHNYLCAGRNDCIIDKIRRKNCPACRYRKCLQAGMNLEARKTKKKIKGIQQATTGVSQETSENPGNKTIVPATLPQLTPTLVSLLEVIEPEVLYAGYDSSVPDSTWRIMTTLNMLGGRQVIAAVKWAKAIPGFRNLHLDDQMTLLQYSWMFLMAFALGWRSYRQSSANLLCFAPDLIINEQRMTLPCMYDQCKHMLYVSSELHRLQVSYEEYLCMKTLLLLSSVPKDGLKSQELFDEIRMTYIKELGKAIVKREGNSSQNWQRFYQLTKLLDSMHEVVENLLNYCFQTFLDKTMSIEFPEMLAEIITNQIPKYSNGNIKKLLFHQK

[5] = target: Glucocorticoid receptor (Homo sapiens) (UniProt P04150); assay: GR-EFC Redistribution (AID 451; calls by dose curve; also: potency is read from the fitted curve at half-maximal effect); conditions: CHO-K1 GR-EFC translocation, beta-gal luminescence, 2 h
In short: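 Translocation of GR-ED fusion to nuclear EA restores b-gal, read by luminescence after 1 h room-temperature detection. Engineered CHO-K1 biosensor cells, 1,000/well, exposed 2 h at 37 C to titrations up to 46 uM final.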

[6] = target: Mitogen-activated protein kinase 10 (Mus musculus) (UniProt Q61831); assay: JNK3 AlphaScreen Assay (AID 530; active = well fitted curve in either direction with a large enough effect, not every such curve was filed as active;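 also: kinase came from lysate of stimulated human HepG2 cells; signal reports phosphorylation of biotinylated GST-cJun 1-79 at Ser73 with 10 µM ATP; % is scaled to controls: 0 for no effect and ±100 for the full control effect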)
In short: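 Kinase buffer: 20 mM Tris-HCl pH 7.6, 10 mM MgCl2, 1 mM DTT, 0.1 mM Na3VO4, 0.01% Tween-20; ATP 10 uM. Substrate biotin-GST-cJun(1-79), enzyme from activated HepG2 lysates. Detection by Ser73 phospho-antibody AlphaScreen.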

[7] = target: 3',5'-cyclic-AMP phosphodiesterase 4B (Homo sapiens) (UniProt Q07343); assay: qHTS Assay for Inhibitors of PDE-IV (AID 607; active = well fitted activation curve with a large enough effect in the main read-out, with a control signal flat, not every such curve was filed as active; also: % of control where 0% means no effect)
Sequence of 3',5'-cyclic-AMP phosphodiesterase 4B (Homo sapiens) (Q07343 whole entry, looked up): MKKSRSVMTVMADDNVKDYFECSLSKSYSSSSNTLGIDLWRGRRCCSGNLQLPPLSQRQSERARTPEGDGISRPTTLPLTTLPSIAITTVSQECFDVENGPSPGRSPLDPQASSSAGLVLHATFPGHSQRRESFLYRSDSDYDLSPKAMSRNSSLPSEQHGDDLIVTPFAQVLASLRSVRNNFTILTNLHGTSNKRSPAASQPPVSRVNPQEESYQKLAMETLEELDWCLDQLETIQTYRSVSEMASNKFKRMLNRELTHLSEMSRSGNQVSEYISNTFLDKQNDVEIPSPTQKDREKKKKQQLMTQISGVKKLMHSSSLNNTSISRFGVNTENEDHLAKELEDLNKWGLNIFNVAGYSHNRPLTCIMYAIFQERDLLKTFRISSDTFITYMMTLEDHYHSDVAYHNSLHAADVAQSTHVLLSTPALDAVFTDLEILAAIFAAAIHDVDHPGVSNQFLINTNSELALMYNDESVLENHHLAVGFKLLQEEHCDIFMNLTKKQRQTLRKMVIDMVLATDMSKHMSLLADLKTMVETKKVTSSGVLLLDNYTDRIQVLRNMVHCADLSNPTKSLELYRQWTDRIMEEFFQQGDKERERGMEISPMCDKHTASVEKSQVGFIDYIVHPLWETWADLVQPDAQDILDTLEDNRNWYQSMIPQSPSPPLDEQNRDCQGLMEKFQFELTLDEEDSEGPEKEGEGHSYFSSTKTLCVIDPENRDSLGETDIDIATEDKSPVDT
In short: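 Cell-based read-out of cAMP via a modified cyclic nucleotide-gated channel and membrane potential dye (535/590 nm) in HEK293 cells expressing PDE4 endogenously. Compounds tested up to 22.9 uM final; 100 uM RO 20-1724 reference.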

[8] = target: Dual specificity protein kinase CLK4 (Homo sapiens) (UniProt Q9HAZ1); assay: qHTS Assay for Inhibitors of CDC-like Kinase 4 (Kinase-Glo Assay) (AID 1770); also: nearly all actives have a fitted effect of over 65% in size; also: potency is read from the fitted curve at half-maximal effect
Sequence of Dual specificity protein kinase CLK4 (Homo sapiens) (Q9HAZ1 whole entry, looked up): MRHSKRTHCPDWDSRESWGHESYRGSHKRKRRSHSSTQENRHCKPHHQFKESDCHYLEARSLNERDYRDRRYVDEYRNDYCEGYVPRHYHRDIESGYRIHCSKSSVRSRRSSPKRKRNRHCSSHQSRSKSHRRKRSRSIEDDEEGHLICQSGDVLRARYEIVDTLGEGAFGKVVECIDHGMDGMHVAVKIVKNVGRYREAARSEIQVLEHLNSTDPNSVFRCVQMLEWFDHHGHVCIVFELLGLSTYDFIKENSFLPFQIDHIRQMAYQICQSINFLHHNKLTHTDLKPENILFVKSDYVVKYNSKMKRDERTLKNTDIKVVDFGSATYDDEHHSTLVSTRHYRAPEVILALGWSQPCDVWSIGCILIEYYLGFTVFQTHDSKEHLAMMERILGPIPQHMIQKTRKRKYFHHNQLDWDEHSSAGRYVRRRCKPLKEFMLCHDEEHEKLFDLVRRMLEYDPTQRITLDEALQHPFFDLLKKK
In short: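 Readout: Kinase-Glo luminescence from ATP left after a 4.5 h room-temperature reaction of 25 nM Clk4 with 100 uM RS peptide and 1 uM ATP (final). Buffer: 25 mM Tris pH 7.5, 10 mM MgCl2.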

[9] = target: Dual specificity protein kinase CLK4 (Homo sapiens) (UniProt Q9HAZ1); assay: qHTS Assay for Inhibitors of CDC-like Kinase 4 (ADP-Glo Assay) (AID 1771); also: nearly all actives have a fitted effect of over 70% in size; also: potency is read from the fitted curve at half-maximal effect
In short: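 25 nM Clk4, 100 uM RS peptide, 1 uM ATP (final); 2 mM MgCl2, 0.5 mM EGTA, 2.5 mM DTT, 0.01% Triton X-100; 1 hr RT. ADP-Glo readout: ATP depletion 45 min, conversion/luciferase 30 min, luminescence.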

[10] = target: Dual specificity protein kinase CLK4 (Homo sapiens) (UniProt Q9HAZ1); assay: qHTS Assay for Inhibitors of CDC-like Kinase 4 (ADP-FP Assay) (AID 1795); also: nearly all actives have a fitted effect of over 60% in size; also: potency is read from the fitted curve at half-maximal effect
In short: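 FP readout: Orange Transcreener ADP2 tracer (4 nM) plus ADP antibody, read after 30 min at room temperature. Kinase step: 6.25 nM Clk4, 100 uM RS peptide, 1 uM ATP, pH 7.5, 1 h.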

[11] = target: Ubiquitin carboxyl-terminal hydrolase 1 (Homo sapiens) (UniProt O94782); assay: Inhibitors of USP1/UAF1: Pilot qHTS (AID 504865);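 also: rhodamine fluorescence freed from ubiquitin-rhodamine substrate followed over time; top concentration of the series differs between compounds; % is scaled to controls: 0 for no effect and ±100 for the full control effect; nearly all actives have a fitted effect of over 35% in size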
Sequence of Ubiquitin carboxyl-terminal hydrolase 1 (Homo sapiens) (O94782 whole entry, looked up): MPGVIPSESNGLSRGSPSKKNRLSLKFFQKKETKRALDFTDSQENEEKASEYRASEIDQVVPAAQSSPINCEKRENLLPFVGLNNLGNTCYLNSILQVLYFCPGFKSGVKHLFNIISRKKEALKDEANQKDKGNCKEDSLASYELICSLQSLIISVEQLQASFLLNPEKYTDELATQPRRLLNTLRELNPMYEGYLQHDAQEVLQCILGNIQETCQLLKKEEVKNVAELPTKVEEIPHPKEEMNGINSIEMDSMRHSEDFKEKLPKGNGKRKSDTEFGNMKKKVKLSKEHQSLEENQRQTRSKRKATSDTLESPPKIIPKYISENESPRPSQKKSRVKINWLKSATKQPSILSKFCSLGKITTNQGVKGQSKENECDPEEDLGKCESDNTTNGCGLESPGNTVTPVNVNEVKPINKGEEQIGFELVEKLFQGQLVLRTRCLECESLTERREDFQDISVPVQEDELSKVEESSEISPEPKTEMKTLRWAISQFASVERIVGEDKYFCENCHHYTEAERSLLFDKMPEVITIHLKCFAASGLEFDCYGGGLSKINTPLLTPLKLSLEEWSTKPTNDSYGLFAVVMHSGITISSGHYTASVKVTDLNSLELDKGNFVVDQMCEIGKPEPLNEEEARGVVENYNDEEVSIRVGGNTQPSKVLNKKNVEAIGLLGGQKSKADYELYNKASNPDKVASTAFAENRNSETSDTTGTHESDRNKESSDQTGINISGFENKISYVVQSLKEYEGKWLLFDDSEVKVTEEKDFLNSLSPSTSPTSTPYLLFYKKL
In short: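 1nM USP1/UAF1 + cpd, 15 min RT; start w/ Ub-Rho 150nM final; kinetic FL 480/540 nm, 6 reads q60 s. Buffer 50mM HEPES pH 7.8, 0.5mM EDTA, 1mM TCEP, 0.01% Tween-20, 0.1 mg/ml BSA.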

[12] = Primary qHTS for small molecule stabilizers of the endoplasmic reticulum resident proteome: Secreted ER Calcium Modulated Protein (SERCaMP) assay (AID 1508630); also: % is scaled to controls: 0 for no effect and ±100 for the full control effect
In short: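 The SH-SY5Y reporter protocol was run at 3 concentrations up to 38.3 uM (primary) or 11 concentrations (follow-up): 16 h compound, 100 nM thapsigargin for 4 h, then extracellular luciferase luminescence.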

[13] = target: Lysosomal acid glucosylceramidase (Homo sapiens) (UniProt P04062); assay: Glucocerebrosidase-p2 (AID 348; in the data active = potency below about 10 µM; also: potency is read from the fitted curve at half-maximal effect); conditions: purified GBA, blue fluorogenic substrate, 40 min
Sequence of Lysosomal acid glucosylceramidase (Homo sapiens) (P04062 whole entry, looked up): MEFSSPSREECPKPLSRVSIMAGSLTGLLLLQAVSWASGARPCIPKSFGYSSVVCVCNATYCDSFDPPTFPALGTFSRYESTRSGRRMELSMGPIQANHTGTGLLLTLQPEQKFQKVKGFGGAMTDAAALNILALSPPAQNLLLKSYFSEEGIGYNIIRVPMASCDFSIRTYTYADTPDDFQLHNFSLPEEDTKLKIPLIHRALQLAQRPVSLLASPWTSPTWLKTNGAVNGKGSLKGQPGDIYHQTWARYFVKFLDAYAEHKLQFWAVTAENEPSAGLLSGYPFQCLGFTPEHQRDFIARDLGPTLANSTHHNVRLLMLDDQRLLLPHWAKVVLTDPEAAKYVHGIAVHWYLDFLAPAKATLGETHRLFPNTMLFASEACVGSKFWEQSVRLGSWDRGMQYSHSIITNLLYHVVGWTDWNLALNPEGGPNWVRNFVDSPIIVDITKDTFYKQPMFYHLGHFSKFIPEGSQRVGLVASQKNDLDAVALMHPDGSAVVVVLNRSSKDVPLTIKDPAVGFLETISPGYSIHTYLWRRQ
In short: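 Normal human glucocerebrosidase (0.2 nM) with blue fluorogenic substrate (80 uM final) in citrate/phosphate pH 5.9 with 10mM sodium taurocholate, 0.01% tween-20; 40 min RT, NaOH/glycine stop; fluorescence Ex 365/Em 440; AC50 from a titration from 0.6 nM upwards.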

[14] = target: Cytochrome P450 1A2 (Homo sapiens) (UniProt P05177); assay: p450-cyp1a2 (AID 410; calls by dose curve; also: potency is read from the fitted curve at half-maximal effect)
Sequence of Cytochrome P450 1A2 (Homo sapiens) (P05177 whole entry, looked up): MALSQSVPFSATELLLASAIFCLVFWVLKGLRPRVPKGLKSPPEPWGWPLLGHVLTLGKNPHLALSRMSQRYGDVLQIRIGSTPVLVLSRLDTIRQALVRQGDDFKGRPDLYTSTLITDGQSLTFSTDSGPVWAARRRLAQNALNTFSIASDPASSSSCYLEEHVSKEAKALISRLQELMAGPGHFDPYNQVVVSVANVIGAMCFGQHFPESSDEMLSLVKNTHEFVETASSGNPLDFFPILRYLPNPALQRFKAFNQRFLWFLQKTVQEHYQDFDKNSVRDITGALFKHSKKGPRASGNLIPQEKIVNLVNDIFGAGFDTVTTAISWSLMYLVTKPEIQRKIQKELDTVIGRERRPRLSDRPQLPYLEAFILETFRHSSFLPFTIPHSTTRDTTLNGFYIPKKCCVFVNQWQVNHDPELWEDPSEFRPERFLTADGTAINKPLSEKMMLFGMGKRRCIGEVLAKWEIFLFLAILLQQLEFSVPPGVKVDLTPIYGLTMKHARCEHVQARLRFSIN
In short: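 20nM CYP1A2, 100uM Luciferin-ME (=Km), 100mM KPO4; cpd 10 min RT; +NADPH regen, 60 min RT; stop/detect 20 min; luminescence. Normalized to furafylline 57 uM = full inhibition.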

[15] = target: Cytochrome P450 3A4 (Homo sapiens) (UniProt P08684); assay: qHTS Assay for Inhibitors and Substrates of Cytochrome P450 3A4 (AID 884); also: potency is read from the fitted curve at half-maximal effect; nearly all actives have a fitted effect of over 50% in size
Sequence of Cytochrome P450 3A4 (Homo sapiens) (P08684 whole entry, looked up): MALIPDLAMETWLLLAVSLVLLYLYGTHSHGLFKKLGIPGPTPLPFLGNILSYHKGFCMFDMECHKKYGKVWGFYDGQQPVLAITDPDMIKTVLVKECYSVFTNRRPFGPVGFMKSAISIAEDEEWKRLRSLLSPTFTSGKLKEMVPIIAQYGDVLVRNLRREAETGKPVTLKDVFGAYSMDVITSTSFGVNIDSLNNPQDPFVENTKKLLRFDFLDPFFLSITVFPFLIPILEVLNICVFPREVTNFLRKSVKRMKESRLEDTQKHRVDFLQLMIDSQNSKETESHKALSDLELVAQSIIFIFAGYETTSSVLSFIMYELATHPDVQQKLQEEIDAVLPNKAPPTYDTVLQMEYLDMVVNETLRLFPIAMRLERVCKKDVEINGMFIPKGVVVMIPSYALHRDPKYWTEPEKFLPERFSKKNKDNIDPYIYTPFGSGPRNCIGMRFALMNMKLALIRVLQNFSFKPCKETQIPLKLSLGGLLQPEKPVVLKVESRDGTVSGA
In short: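 Luminescent readout of luciferin produced by CYP3A4 (20 nM) dealkylation of Luciferin-PPXE, 25 uM (its KM). NADPH-driven reaction ran 60 min at RT after 10 min compound preincubation; data scaled to 57 uM ketoconazole as 100% inhibition.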

[16] = target: Cytochrome P450 3A4 (Homo sapiens) (UniProt P08684); assay: qHTS Assay for Activators of Cytochrome P450 3A4 (AID 885); also: nearly all actives have a fitted effect of over 65% in size
In short: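 Luminescent readout of luciferin formed from 25 uM Luciferin-PPXE (KM level) by 20 nM CYP3A4 in 200 mM KPO4, with 60 min NADPH-driven reaction at room temperature after 10 min compound exposure. Ketoconazole (57 uM) defined 100% inhibition.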

[17] = target: Cytochrome P450 2C19 (Homo sapiens) (UniProt P33261); assay: qHTS Assay for Inhibitors and Substrates of Cytochrome P450 2C19 (AID 899); also: % is scaled to controls: 0 for no effect and ±100 for the full control effect; nearly all actives have a fitted effect of over 60% in size
Sequence of Cytochrome P450 2C19 (Homo sapiens) (P33261 whole entry, looked up): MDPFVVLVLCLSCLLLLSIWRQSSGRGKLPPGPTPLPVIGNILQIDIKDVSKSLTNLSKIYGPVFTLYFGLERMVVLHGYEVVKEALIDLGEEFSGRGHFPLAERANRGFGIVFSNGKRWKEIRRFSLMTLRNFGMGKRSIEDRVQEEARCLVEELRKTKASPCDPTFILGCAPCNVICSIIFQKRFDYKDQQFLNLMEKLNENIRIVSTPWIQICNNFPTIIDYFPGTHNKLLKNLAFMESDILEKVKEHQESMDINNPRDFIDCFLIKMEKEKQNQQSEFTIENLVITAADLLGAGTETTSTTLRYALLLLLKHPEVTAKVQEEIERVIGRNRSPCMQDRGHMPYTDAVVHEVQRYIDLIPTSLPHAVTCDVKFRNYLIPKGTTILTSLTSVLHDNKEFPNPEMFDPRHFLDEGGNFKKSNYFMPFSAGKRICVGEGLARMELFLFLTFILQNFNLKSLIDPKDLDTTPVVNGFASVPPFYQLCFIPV
In short: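 5nM enzyme + 10uM Luciferin-H EGE (=KM), 50mM KPO4; cpd pin-transferred, 10 min 37C; NADPH regen, 60 min 37C; stopped w/ luciferin detection reagent, 20 min; luminescence. Normalized to 57uM ketoconazole (AC100).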

[18] = qHTS Assay for Identification of Small Molecule Agonists for Hypoxia Response Element Signaling Pathway (AID 914; active = well fitted activation curve with a large enough effect in the signal ratio, with a control signal flat, not every such curve was filed as active; the % refers to the signal ratio; also: potency is read from the fitted curve at half-maximal effect); conditions: ME-180 (cervical carcinoma) HRE-bla reporter, beta-lactamase ratio, CoCl2, 17 h; activation: active compounds read high
In short: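 Compounds in a titration series were added to ME-180 reporter cells alongside an EC50 level of CoCl2. After 17 hours, beta-lactamase activity was read as the 460nm/530nm emission ratio of CCF4, giving AC50 values.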

CNc1ccnc(-c2cccc(NS(C)(=O)=O)c2)n1
activity change, negative = inhibition [1]: 13.6% | activity change, negative = inhibition [2]: 18.6% | activity, negative = inhibition [3]: -1.8% | Potency [4]: > 46 µM | Potency [5]: > 46 µM | Potency [6]: inactive | Potency [7]: inactive | Potency [8]: inactive | Potency [9]: inactive | Potency [10]: inactive | Potency [11]: inactive | outcome [12]: inactive

CN(C)c1ccc(-c2cncnc2-n2ccnc2)cc1
Potency [13]: > 11.4 µM | activity change, negative = inhibition [1]: -3.44% | Potency [14]: 2.51 µM (active) | activity change, negative = inhibition [2]: 4.48% | activity, negative = inhibition [3]: 10.2% | Potency [4]: > 46 µM | Potency [5]: > 46 µM | Potency [6]: inactive | Potency [7]: inactive | Potency [15]: 2.51 µM (active) | Potency [16]: inactive | Potency [8]: 14.1 µM (active) | Potency [9]: 25.1 µM (active) | Potency [11]: inactive | outcome [12]: inactive

COc1ncc2nc(C)c(=O)n(Cc3ccc(F)cc3)c2n1
activity change, negative = inhibition [1]: -12.3% | activity change, negative = inhibition [2]: -2.65% | activity, negative = inhibition [3]: -17.5% | Potency [4]: > 9.22 µM | Potency [5]: > 46 µM | Potency [6]: inactive | Potency [7]: inactive | Potency [8]: inactive | Potency [9]: inactive | Potency [10]: inactive | Potency [11]: inactive | outcome [12]: inactive

COCCn1c(=O)c(-c2ccc(Cl)cc2)nc2cnc(N3CCOCC3)nc21
Potency [13]: > 11.4 µM | activity change, negative = inhibition [1]: 9.82% | Potency [14]: 1 µM (active) | activity change, negative = inhibition [2]: 7.69% | activity, negative = inhibition [3]: 9.52% | Potency [4]: > 9.22 µM | Potency [5]: > 46 µM | Potency [6]: inactive | Potency [8]: inactive | Potency [9]: inactive | Potency [11]: inactive | outcome [12]: inactive

Cc1cnc(CNc2ncncc2-c2ccoc2)cn1
Potency [13]: > 11.4 µM | activity change, negative = inhibition [1]: 0.489% | Potency [14]: 12.6 µM (active) | activity change, negative = inhibition [2]: -1.22% | activity, negative = inhibition [3]: 3.39% | Potency [4]: > 46 µM | Potency [5]: > 46 µM | Potency [6]: inactive | Potency [7]: inactive | Potency [15]: 2 µM (active) | Potency [16]: inactive | Potency [8]: inactive | Potency [9]: inactive | Potency [11]: inactive | outcome [12]: inactive

COc1ncc2nc(-c3cn(C)c4ccccc34)c(=O)n(C)c2n1
Potency [13]: > 11.4 µM | activity change, negative = inhibition [1]: 4.21% | Potency [14]: 1 µM (active) | activity change, negative = inhibition [2]: 11.4% | activity, negative = inhibition [3]: 7.15% | Potency [4]: > 9.22 µM | Potency [5]: > 46 µM | Potency [6]: inactive | Potency [7]: inactive | Potency [15]: 5.01 µM (active) | Potency [16]: inactive | Potency [17]: inactive | Potency [8]: inactive | Potency [9]: inactive | Potency [11]: inactive | outcome [12]: inactive

COCCn1c(=O)c(CCc2ccccc2)nc2cnc(Nc3ccccc3)nc21
activity change, negative = inhibition [1]: 16.9% | activity change, negative = inhibition [2]: 10.5% | Potency [4]: > 9.22 µM | Potency [5]: > 46 µM | Potency [6]: inactive | Potency [8]: inactive | Potency [9]: inactive | Potency [10]: inactive | Potency [11]: inactive | outcome [12]: inactive

CCNc1ncc2nc(CCc3ccccc3)c(=O)n(C[C@H]3CCCO3)c2n1
activity change, negative = inhibition [1]: -23.9% | activity change, negative = inhibition [2]: -3.48% | activity, negative = inhibition [3]: -9.11% | Potency [4]: > 9.22 µM | Potency [5]: > 46 µM | Potency [6]: inactive | Potency [8]: inactive | Potency [9]: inactive | Potency [10]: inactive | Potency [11]: inactive | outcome [12]: inactive

COc1cccc(-c2cc(NCc3cnc(C)cn3)ncn2)c1
Potency [13]: > 11.4 µM | activity change, negative = inhibition [1]: 12.1% | Potency [14]: 5.01 µM (active) | activity change, negative = inhibition [2]: -0.299% | activity, negative = inhibition [3]: -1.25% | Potency [4]: > 46 µM | Potency [5]: > 46 µM | Potency [6]: inactive | Potency [7]: inactive | Potency [16]: inactive | Potency [8]: 17.8 µM (active) | Potency [9]: 15.8 µM (active) | Potency [11]: inactive | outcome [12]: inactive

Cn1c(=O)c(-c2cc(F)cc(F)c2)nc2cnc(N3CCNCC3)nc21
Potency [4]: > 9.22 µM | Potency [5]: > 46 µM | Potency [6]: inactive | Potency [7]: inactive | Potency [16]: inactive | Potency [18]: 3.16 µM (active) | Potency [8]: inactive | Potency [9]: inactive | Potency [10]: inactive | Potency [11]: inactive | outcome [12]: inactive

COc1ccc(CNc2ncnc3ccc(-c4ccc5c(c4)OCO5)cc23)c(OC)c1
activity change, negative = inhibition [1]: -16.9% | activity, negative = inhibition [3]: -5.8% | Potency [4]: > 46 µM | Potency [5]: > 46 µM | Potency [6]: inactive | Potency [8]: 1.41 µM (active) | Potency [9]: 1.41 µM (active) | Potency [10]: 0.398 µM (active) | Potency [11]: inactive | outcome [12]: inactive

CCNc1ncc2nc(-c3ccc(OC)cc3)c(=O)n(Cc3cccs3)c2n1
Potency [14]: 0.631 µM (active) | activity change, negative = inhibition [2]: 2.94% | Potency [4]: > 9.22 µM | Potency [5]: > 46 µM | Potency [6]: inactive | Potency [16]: inactive | Potency [18]: 3.16 µM (active) | Potency [8]: inactive | Potency [9]: inactive | Potency [10]: inactive | Potency [11]: inactive | outcome [12]: inactive

COc1ccc2[nH]cc(CCNc3cc(-c4ccc5c(c4)OCO5)ncn3)c2c1
activity change, negative = inhibition [2]: 19.3% | Potency [4]: > 46 µM | Potency [5]: > 46 µM | Potency [8]: 3.98 µM (active) | Potency [9]: 3.16 µM (active) | Potency [10]: 2.51 µM (active) | Potency [11]: inactive | outcome [12]: inactive
